Results: PubChem BioAssay (NCATS)
Inconclusive results are not listed. The source made the active and inactive calls. Calls come from the whole dose curve; as a rule, active = well fitted curve in the direction sought with a large enough effect; inconclusive = small, poorly fitted or top-dose-only effect, or another doubt; inactive = no such curve, though single readings can be large; an effect the other way counts as inactive or inconclusive.

Tests used:
[1] = biological target: Glutathione peroxidase 1 (Homo sapiens) (UniProt P07203); experiment: Primary qHTS Assay for Inhibitors of Recombinant Selenoprotein Glutathione Peroxidase 1 (GPX1) (AID 1845191); details: recombinant GPX1, GR-coupled NADPH fluorescence, 15 min; series mostly up to 27.7 µM; note: nearly all actives have a fitted effect of over 65% in size; for activity, negative = inhibition: % is set by controls: 0 for no effect and ±100 for the full control effect
How it was run: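 Recombinant GPX1 (10 nM final) was preincubated with compound for 30 min at room temperature, then reacted with 1 mM GSH, 0.5 mM CHP, 0.5 mM NADPH and 100 nM glutathione reductase; NADPH fluorescence (340/450 nm) was read at 0 and 15 min.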

[2] = biological target: Phospholipid hydroperoxide glutathione peroxidase GPX4 (Homo sapiens) (UniProt P36969); experiment: Primary qHTS Assay for Inhibitors of Recombinant Selenoprotein Glutathione Peroxidase 4 (GPX4) (AID 1845192); details: recombinant GPX4, GR-coupled NADPH fluorescence, 15 min; series mostly up to 27.8 µM; note: nearly all actives have a fitted effect of over 65% in size; for activity change, negative = inhibition: % is set by controls: 0 for no effect and ±100 for the full control effect
How it was run: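 GR-coupled readout: 100 nM GR, 1 mM GSH, 0.5 mM NADPH; NADPH fluorescence (ex 340/em 450 nm) read at t=0 and after 15 min RT. GPX4 200 nM, preincubated 30 min with compound; substrate 0.5 mM CHP.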

[3] = biological target: Luciferin 4-monooxygenase (Photinus pyralis) (UniProt P08659); experiment: Primary firefly luciferase (FLuc) qHTS assay for identification of artifact compounds. (AID 1845220); details: purified firefly luciferase, luminescence, 5 min; series mostly up to 54.1 µM; note: nearly all actives have a fitted effect of over 60% in size;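 for activity change, negative = inhibition: plate controls were DMSO vehicle for no effect and no enzyme for full effect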
How it was run: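 In this counter-screen for luciferase artifacts, test compounds met substrate (10 uM each luciferin and ATP) before 10 nM enzyme started the reaction. Light output was measured 5 min later.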

[4] = test system: Nanoluciferase (engineered Oplophorus gracilirostris luciferase); experiment: Primary Nanoluciferase (NLuc) qHTS assay for identification of artifact compounds. (AID 1845222); details: NLuc-conditioned medium, Nano-Glo luminescence, 5 min; series mostly up to 54.1 µM;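 note: NLuc secreted into diluted conditioned medium of S16 cells; 0% = DMSO and -100% = no enzyme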
How it was run: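 Using secreted nanoluciferase in S16 culture medium (0.22 um filtered, 1:55 dilution), compounds were preincubated 15 min at RT. Signal was generated with Nano-Glo reagent (1:100) over 5 min.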

[5] = Primary redox qHTS assay for identification of artifact compounds. (AID 1845223); details: Amplex Red/HRP redox cycling with DTT, fluorescence; series mostly up to 53.8 µM;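 note: 0% = DMSO and 100% = reference compound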
How it was run: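 Amplex Red (25 uM) and HRP (250 mU/mL) in HBSS, with compounds for 15 min, then 250 uM DTT for 30 min, room temperature, dark. Fluorescence 525/598 nm read; normalized to DMSO and 10 uM DA3003; Hill fit.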

Glutathione peroxidase 1 (Homo sapiens), sequence (P07203 whole entry, looked up): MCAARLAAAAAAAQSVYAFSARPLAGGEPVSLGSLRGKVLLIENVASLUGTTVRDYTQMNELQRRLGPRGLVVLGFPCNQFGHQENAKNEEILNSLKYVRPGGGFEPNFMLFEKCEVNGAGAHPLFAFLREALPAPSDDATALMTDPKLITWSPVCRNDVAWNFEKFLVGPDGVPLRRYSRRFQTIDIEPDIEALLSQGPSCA
Phospholipid hydroperoxide glutathione peroxidase GPX4 (Homo sapiens), sequence (P36969 whole entry, looked up): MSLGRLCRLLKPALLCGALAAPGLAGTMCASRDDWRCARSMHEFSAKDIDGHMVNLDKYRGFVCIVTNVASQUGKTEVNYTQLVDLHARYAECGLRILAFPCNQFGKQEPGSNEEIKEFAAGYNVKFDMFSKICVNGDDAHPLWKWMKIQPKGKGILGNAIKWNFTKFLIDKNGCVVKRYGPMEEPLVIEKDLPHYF

CC(O)C(=O)/C=C/C=C/C(=O)OC1C=C2COC(=O)C2(O)C2(C)CCCC(C)(C)C12 (stereo not given)
inactive: Potency [1] | Potency [2] | Potency [3] | Potency [4] | Potency [5]

Cc1c(O)cc2c(c1O)COC1(O)CCCOC21 (stereo not given)
inactive: Potency [1] | Potency [2] | Potency [3] | Potency [4] | Potency [5]

C=C1C[C@@]2(O)O[C@@]3(C[C@H]2C(C)C)[C@@H](C)CC[C@@H]13
inactive: Potency [1] | Potency [2] | Potency [3] | Potency [4] | Potency [5]

C[C@@H]1O[C@@H](O[C@H]2[C@@H]3C=CO[C@@H](O[C@@H]4O[C@H](CO)[C@@H](O)[C@H](O)[C@H]4O)[C@@H]3[C@@]3(CO)O[C@@H]23)[C@H](O)[C@H](O)[C@H]1OC(=O)/C=C/c1ccc(O)cc1
inactive: Potency [1] | Potency [2] | Potency [3] | Potency [4] | Potency [5]

C=C[C@H]1[C@H](O[C@@H]2O[C@H](CO)[C@@H](O)[C@H](O)[C@H]2O)OC=C2C(=O)N3Cc4c([nH]c5ccccc5c4=O)[C@@H]3C[C@H]21
inactive: Potency [1] | Potency [2] | Potency [3] | Potency [4] | Potency [5]

CC1=CC(=O)CC(C)(C)C1/C=C/C(C)OC1OC(COC2OCC(O)C(O)C2O)C(O)C(O)C1O (stereo not given)
inactive: Potency [1] | Potency [2] | Potency [3] | Potency [4] | Potency [5]

CC(C)=CCC/C(C)=C/CO[C@@H]1O[C@H](CO[C@@H]2OC[C@](O)(CO)[C@H]2O)[C@@H](O)[C@H](O)[C@H]1O
inactive: Potency [1] | Potency [2] | Potency [3] | Potency [4] | Potency [5]

COc1cc(CO)ccc1O[C@@H]1O[C@H](CO)[C@@H](O)[C@H](O)[C@H]1O
inactive: Potency [1] | Potency [2] | Potency [3] | Potency [4] | Potency [5]

CC(C)C1NC(=O)C2CCCN2C1=O (stereo not given)
inactive: Potency [1] | Potency [2] | Potency [3] | Potency [4] | Potency [5]

COc1ccc(/C=C/C(=O)O[C@@H]2[C@@H](O[C@@H]3O[C@H](CO)[C@@H](O)[C@H](O)[C@H]3O)[C@@H](O)[C@H](O[C@H]3C4C=CO[C@@H](O[C@@H]5O[C@H](CO)[C@@H](O)[C@H](O)[C@H]5O)C4[C@@]4(CO)O[C@@H]34)O[C@H]2C)cc1 (stereo not given in full)
inactive: Potency [1] | Potency [2] | activity change, negative = inhibition [3] -3.03% [at 11.6 µM] | activity, negative = inhibition [4] 1.1% [at 11.6 µM] | redox activity (% of DA3003) [5] 9.47% [at 11.5 µM]

CC1=C2C(=O)C=C(CO)C2[C@H]2OC(=O)[C@H](C)[C@@H]2[C@@H](OC(=O)Cc2ccc(O)cc2)C1 (stereo not given in full)
inactive: Potency [1] | Potency [2] | Potency [3] | Potency [4] | Potency [5]

COc1cc(/C=C/C(=O)O[C@H]2[C@@H]3C=CO[C@@H](O[C@@H]4O[C@H](CO)[C@@H](O)[C@H](O)[C@H]4O)[C@@H]3[C@@]3(CO)O[C@@H]23)ccc1O
inactive: Potency [1] | Potency [2] | Potency [3] | Potency [4] | Potency [5]

C=C(CCO[C@@H]1O[C@H](CO)[C@@H](O)[C@H](O)[C@H]1O)C(=O)O
inactive: Potency [1] | Potency [2] | Potency [3] | Potency [4] | Potency [5]

CN(C)c1ccc(C2O[C@@H](c3ccccc3)C[C@H](c3ccccc3)O2)cc1 (stereo not given in full)
inactive: Potency [1] | Potency [2] | Potency [3] | Potency [4] | Potency [5]

CC1=C2C3OC(=O)C(C)C3(O)CCC2(C)CCC1 (stereo not given)
inactive: Potency [1] | Potency [2] | Potency [3] | Potency [4] | Potency [5]

COC(=O)c1ccc(OC)cc1O[C@@H]1O[C@H](CO[C@@H]2OC[C@@H](O)[C@H](O)[C@H]2O)[C@@H](O)[C@H](O)[C@H]1O
inactive: Potency [1] | Potency [2] | Potency [3] | Potency [4] | Potency [5]

CCN(CCN(C)C)C(=O)CNCc1cc(C(N)=O)ccn1
inactive: Potency [1] | Potency [2] | Potency [3] | Potency [4] | Potency [5]

COC(=O)C1=CO[C@@H](O[C@@H]2O[C@H](CO)[C@@H](O)[C@H](O)[C@H]2O)[C@H]2[C@@H]1[C@H](O)C[C@]2(C)O
inactive: Potency [1] | Potency [2] | Potency [3] | Potency [4] | Potency [5]

Cc1occc(=O)c1O[C@@H]1O[C@H](COC(=O)CC(C)(O)CC(=O)O)[C@@H](O)[C@H](O)[C@H]1O (stereo not given in full)
inactive: Potency [1] | Potency [2] | Potency [3] | Potency [4] | Potency [5]
